Assay outcomes: PubChem, several laboratories
Only some compounds are listed: those with a hit (about 27% of all), similar ones and a draw of the others.
CYP2C19 activ – human CYP2C19 activators, primary screen, biochemical, luminescence; Cytochrome P450 2C19 (Homo sapiens), P33261; 96,000 tested, under 10 active; AID 1025, 2008; recombinant CYP2C19, luciferin-H EGE luminescence; stronger effect = higher value; 0 = fully inhibited enzyme, 1 = untreated enzyme; activation factor at 5 µM;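 active means activation factor of at least 2 at 5 µM in the primary screen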;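 further: 0 = wells with 2.5 mM tranylcypromine and 1 = vehicle-only wells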
Target sequence (P33261 whole entry, looked up): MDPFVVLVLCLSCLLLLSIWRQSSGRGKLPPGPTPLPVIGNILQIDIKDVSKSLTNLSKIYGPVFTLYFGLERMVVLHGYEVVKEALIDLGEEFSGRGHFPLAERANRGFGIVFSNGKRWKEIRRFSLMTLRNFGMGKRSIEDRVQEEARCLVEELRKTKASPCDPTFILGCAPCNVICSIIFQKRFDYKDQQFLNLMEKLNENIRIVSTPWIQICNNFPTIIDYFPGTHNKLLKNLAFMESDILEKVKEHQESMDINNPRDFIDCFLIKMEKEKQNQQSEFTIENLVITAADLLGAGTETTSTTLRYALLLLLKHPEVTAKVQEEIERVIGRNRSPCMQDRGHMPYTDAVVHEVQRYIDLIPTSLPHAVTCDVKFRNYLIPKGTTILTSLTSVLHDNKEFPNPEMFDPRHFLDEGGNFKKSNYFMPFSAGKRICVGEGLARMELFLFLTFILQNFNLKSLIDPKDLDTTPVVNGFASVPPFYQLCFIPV
CYP2C19 inhib – blockers of cytochrome P450 2C19 activity – biochemical, luminescence, ADME assay, primary screen. inhibition, % at 5 µM. P33261. CYP2C19 Supersomes, luciferin-H EGE luminescence, 30 min. actives 21% (n = 96,000). AID 778, 2007;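 active means CYP2C19 inhibition above a set limit at 5 µM in the primary screen, cut at about 50% in these data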;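 further: plate controls were negative control wells for no effect and 2.5 mM tranylcypromine positive control for full effect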
sEH act – soluble epoxide hydrolase activators, primary screen, biochemical, human sEH. purified human sEH enzymatic activity, activator screen. actives 0.04% (n = 91,000). AID 717, 2007. activation, % at 2 µM; in the data active means activation above about 37%
sEH inhibitor – soluble epoxide hydrolase inhibitors, primary screen, biochemical, human sEH; inhibition, % at 2 µM; actives 0.34% (n = 91,000); recombinant human sEH enzymatic activity assay; in the data active means inhibition above about 80%
CYP2C9 inhib – blockers of cytochrome P450 2C9 activity – biochemical, luminescence, ADME assay, primary screen | AID 777, 2007 | inhibition, % at 5 µM | CYP2C9 Supersomes, luciferin-H conversion | actives 20% (n = 96,000) | P11712;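 active means blocking of liver enzyme CYP2C9 beyond about 50% at 5 µM, limit read from the data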
CYP2C9 activ – human CYP2C9 activators, primary screen, biochemical, luminescence; Cytochrome P450 2C9 (Homo sapiens), P11712; recombinant CYP2C9, luciferin-H conversion; stronger effect = higher value; factor 1 = untreated enzyme, 0 = blocked; activation factor at 5 µM; actives 1.4% (n = 96,000);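 active means activation factor of 2 or more for CYP2C9 at a 5 µM dose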;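 further: 0 = sulfaphenazole-blocked wells and 1 = vehicle-only wells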
Starred values were filed as active, the others as inactive; · = no result given.

SMILES	CYP2C19 activ	CYP2C19 inhib	sEH act	sEH inhibitor	CYP2C9 inhib	CYP2C9 activ
COCCNC(=O)C(c1ccc(C)cc1)N(C(=O)CCC(=O)Nc1ccccn1)C1CCCC1 (stereo not given)	0.8	17.7	-5.9	4.2	-3.9	1
CC(C)(C)c1ccc(C(=O)NCCC(=O)N2CCN(c3ncccn3)CC2)cc1	1.1	-13.7	12.6	-14.5	16.8	0.8
CCOC(=O)c1sc(=S)sc1SCc1cccc(C(F)(F)F)c1	0.5	53.3*	5.8	-2.6	96.6*	0
Cc1ccc2nc(C)cc(Nc3ccc4c(c3)OCCO4)c2c1	0.8	20.4	7.4	-5.9	68.1*	0.3
COc1cccc(C2Nc3cc(Cl)c(S(N)(=O)=O)cc3S(=O)(=O)N2)c1 (stereo not given)	1.2	-17.3	11.4	-9.8	14.5	0.9
COc1ccc(CN2CCN(C(=O)CC(C)C)CC2)cc1OC	1	-2.2	-4.8	4.9	-37.1	1.4
COC(=O)/C(=C\Nc1ccc(Cl)c2ccccc12)c1ncc(C(F)(F)F)cc1Cl	0.7	33.1	-3.7	1.7	76.5*	0.2
O=C1C=C(c2ccccc2)C(=O)N1Nc1ccccc1	0.8	17.1	3.5	-5.0	28.3	0.7
CCCC(=O)Nc1nc(C)c(-c2csc(Nc3cc(OC)ccc3OC)n2)s1	0.8	20.0	-19.3	19.9	77.8*	0.2
COC(=O)c1[nH]c2ccc(F)cc2c1NC(=O)Nc1ccc(OC)cc1	0.9	11.1	-4.3	7.3	2.6	1
Cc1nn(C(C)C(=O)Nc2sc3c(c2C#N)CCCC3)c(C)c1[N+](=O)[O-] (stereo not given)	0.8	21.4	-3.4	5.1	61.2*	0.4
Clc1ccc2c(NNc3ccccc3Cl)ccnc2c1	0.8	25.0	-8.3	8.3	59.6*	0.4
CC1=C(C(=O)OCCOC(C)C)C(c2cc3c(cc2Br)OCO3)C2=C(CCCC2=O)N1 (stereo not given)	0.1	88.7*	0.7	-2.1	23.1	0.8
CCOC(=O)N1CCN(C(=O)CSc2cc(C)nc3c(-c4ccccc4OC)c(C)nn23)CC1	0.7	27.7	6.6	-5.2	41.5	0.6
CC(=O)Nc1cccc(NC(=O)c2sc3ncn(CC(=O)N4CCCCC4)c(=O)c3c2C)c1	0.2	79.0*	·	·	79.5*	0.2
CC(C)(C)NC(=O)CSc1nnc(C2CC2)n1Cc1ccccc1	0.9	12.7	·	·	12.1	0.9
COc1ccc(C)cc1S(=O)(=O)N(CC(=O)O)c1ccc(C)cc1	0.9	14.7	-2.5	1.8	36.5	0.6
CCCSc1nc(=O)n2cccc(C)c2n1	1	0.2	-2.8	1.8	19.2	0.8
CC1(C)CC(=O)CC(C)(C)N1OC(=O)c1ccncc1	0.3	66.7*	8.9	-8.8	51.7*	0.5
CCCCC(c1nnnn1CCOC)N1CCN(C)CC1 (stereo not given)	·	·	26.1	-22.1	·	·
Cc1cc2nn(-c3cccc4ccccc34)nc2cc1NC(=O)c1cccs1	0.7	29.5	7.4	-7.7	29.2	0.7
O=c1nc(NCc2ccccc2Cl)cn[nH]1	1	-2.7	-4.6	4.7	-11.9	1.1
CCOC(=O)C1CCN(S(=O)(=O)c2cccc(-c3cn4cc(C)ccc4n3)c2)CC1	0.5	51.8*	6.8	-3.0	29.7	0.7
CC1(C)Cc2c(C#N)c(N3CCN(C(=O)c4ccco4)CC3)nc(Cc3ccccc3)c2CO1	0.3	73.1*	4.5	-4.8	95.1*	0
O=S(=O)(/N=C(/Nc1ccccc1F)c1ccccc1)c1ccccc1	0.4	62.8*	3.9	-5.7	41.2	0.6
SMILES	CYP2C19 activ	CYP2C19 inhib	sEH act	sEH inhibitor	CYP2C9 inhib	CYP2C9 activ
O=C(c1ccc(C23CC4CC(CC(C4)C2)C3)o1)N1CCOCC1	1	4.6	-8.7	8.8	-5.5	1.1
O=C1CC(c2ccc(F)cc2)Sc2ccccc2N1 (stereo not given)	·	·	-1.3	2.5	·	·
COc1cc(C2C(C#N)=C(N)Oc3cc(N)ccc32)cc(OC)c1OC (stereo not given)	·	·	4.7	-5.7	·	·
Cc1cc2cc(CNC(=O)c3ccc4c(c3)OCO4)ccc2n1C	0.3	71.8*	·	·	-9.1	1.1
Cc1cc(C)n(-c2nc3c(c(=O)n(C)c(=O)n3C)n2CC(O)COc2ccccc2C)n1 (stereo not given)	·	·	2.9	-2.9	·	·
Cc1c(OCc2ccccc2)c(=O)ccn1Cc1ccccc1	0.3	68.0*	-10.4	8.4	36.6	0.6
Cc1oc(C(C)(C)C)cc1C(=O)Nc1cccc(C(=O)O)c1	1.1	-5.3	3.9	-3.4	60.2*	0.4
Cc1c(C)[n+](=O)c(-c2ccco2)c(C)n1[O-]	0.8	17.0	6.8	-8.2	17.3	0.8
O=C1CCCCCC1C1(O)C(=O)Nc2ccccc21 (stereo not given)	1.1	-12.3	-7.5	10.9	-26.5	1.3
COC(=O)c1c(NC(=O)CN2CCC(C)CC2)c2c(C)cccc2n1C	0.8	20.3	4.8	-4.4	5.9	0.9
O=S(=O)(N/N=C1/CCCc2ccccc21)c1ccc(Br)cc1	·	·	-2.9	7.9	·	·
Cc1nn(C)c(C)c1S(=O)(=O)N(CC(=O)NC1CCCCCC1)c1ccc(C(C)C)cc1	0.9	9.8	7.0	-9.8	6.5	0.9
N#Cc1nc(COc2ccccc2)oc1N1CCN(Cc2ccccc2)CC1	0.2	77.7*	·	·	92.7*	0.1
COc1cccc(-c2nc(N3CCCCC3C)c3ccccc3n2)c1O (stereo not given)	0.8	24.3	3.7	-4.8	84.2*	0.2
CCN(CCC(=O)Nc1ccc(Br)c(C)c1)Cc1ccccc1	0.6	37.6	-15.4	15.8	64.1*	0.4
CCn1c(SCC(=O)Nc2ccccc2OC)nc2ccccc2c1=O	0.4	60.7*	23.6	-20.9	85.5*	0.1
Cc1ccc(N=C2NC(=O)CS2)c(C)c1	0.8	18.0	-2.3	0.3	12.5	0.9
CCOC(=O)c1c(C)oc2c1c(C(c1cccnc1)N1CCOCC1)c(O)c1ccccc12 (stereo not given)	0.7	34.3	·	·	64.4*	0.4
COC(=O)c1ccccc1NC(=O)CSc1nnc(-c2ccoc2C)n1C	0.3	74.2*	1.1	-0.6	32.5	0.7
Cc1cc(C(=O)CSc2ccc(Cl)cc2)cc(C)c1OC(=S)N(C)C	0.6	43.6	-13.1	12.1	67.2*	0.3
Oc1ccc2ccccc2c1C=Nc1ccccc1-c1nc2ccccc2[nH]1	0.6	44.9	-6.9	8.1	95.0*	0.1
CCOC(=O)C(C(=O)OCC)[C@@H]1CS(=O)(=O)C[C@H]1C(C(=O)OCC)C(=O)OCC	0.6	43.6	·	·	8.4	0.9
CCCc1ccc(C(C)NC(=O)c2cnccn2)cc1 (stereo not given)	0.2	76.5*	-3.7	4.9	52.6*	0.5
CCOC(=O)N1CCC(Nc2nc3ccccc3n3nnnc23)CC1	0.7	29.4	·	·	50.7*	0.5
